Results taken from ChEMBL document CHEMBL3433997, “St. Jude Leishmania screening dataset” (2016).

Tests used:
Assay type in all cases: functional
[1] = target: Solute carrier family 2, facilitated glucose transporter member 1 (Homo sapiens) (UniProt P11166); assay: ST_JUDE_LEISH: Cytotoxicity at 2uM final concentration against transgenic Leishmania Mexicana promastigotes LmGLUT1 that are glucose transport deficient and complemented with the human glucose transporter GLUT1. Activity is measured by DNA content using SYBR green in vitro
Sequence of Solute carrier family 2, facilitated glucose transporter member 1 (Homo sapiens) (P11166 whole entry): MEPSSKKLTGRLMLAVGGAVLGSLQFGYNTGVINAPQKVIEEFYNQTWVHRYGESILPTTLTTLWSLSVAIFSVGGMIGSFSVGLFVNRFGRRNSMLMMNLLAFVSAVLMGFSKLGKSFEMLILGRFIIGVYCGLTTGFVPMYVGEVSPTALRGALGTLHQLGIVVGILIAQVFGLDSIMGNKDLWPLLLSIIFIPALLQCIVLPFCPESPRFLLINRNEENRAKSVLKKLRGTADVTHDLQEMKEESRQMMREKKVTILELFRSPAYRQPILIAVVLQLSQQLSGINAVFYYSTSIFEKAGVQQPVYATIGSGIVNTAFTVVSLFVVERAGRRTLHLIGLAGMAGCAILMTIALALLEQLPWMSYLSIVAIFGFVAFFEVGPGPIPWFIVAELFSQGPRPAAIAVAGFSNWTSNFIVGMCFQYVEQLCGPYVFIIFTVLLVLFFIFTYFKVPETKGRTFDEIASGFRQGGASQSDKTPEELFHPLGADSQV

[2] = target: Hexose transporter 1 (Plasmodium falciparum) (UniProt O97467); assay: ST_JUDE_LEISH: Cytotoxicity at 2uM final concentration against transgenic Leishmania Mexicana promastigotes LmPfHT that are glucose transport deficient and complemented with the Plasmodium falciparum hexose transporter. Activity is measured by DNA content using SYBR green in vitro
[3] = target: Glucose transporter (Leishmania mexicana) (UniProt O61059); assay: ST_JUDE_LEISH: Cytotoxicity at 2uM final concentration against transgenic Leishmania Mexicana promastigotes LmGT2 that are glucose transport deficient and complemented with the L. Mexicana glucose transporter 2. Activity is measured by DNA content using SYBR green in vitro

SMILES | inhibition [1] [%] | inhibition [2] [%] | inhibition [3] [%]
Cc1nc(-c2cccc(NCc3ccccc3)c2)[nH]c1C | 6.94 | 7.04 | 1.13
CO/C(=C\C=C\c1cc2cc(Cl)c(Cl)cc2[nH]1)C(=O)NCCCN1CCN(Cc2ccccc2)CC1 | 2.32 | 0.91 | 2.11
CCCCCCn1c(Sc2ccc(C#N)c([N+](=O)[O-])c2)nnc1-c1cc(OC)cc(OC)c1 | 5.8 | 6.04 | 4.53
Cc1cc(OCCCN2CCC(NC(=O)c3ccc(Br)cc3)C2)c2ccccc2n1 (stereo not given) | 24.3 | 19.2 | 13.4
Fc1ccc2[nH]c(-c3ccc(-c4ccc(CNCC5CCCO5)cc4)s3)nc2c1 (stereo not given) | 11.9 | 9.33 | 11
CCCc1cc(Cc2cnc(N)nc2N)cc(CC)c1OC | 6.06 | 4.59 | 2.29
Cc1cc(N(C)C)nc(Nc2ccc(NC(=O)c3c(F)cccc3F)cc2)n1 | 6.1 | 6.29 | -2.85
COc1ccc(NCc2cccc(-c3cccc(CNCCc4ccccc4)c3)c2)cc1 | 0 | 0.51 | -1.32
CCc1ccc(NC(=O)c2ccc(CN3CCCN(Cc4cccc(C)c4)CC3)cc2)cc1 | 7.45 | 9.33 | 5.79
CCc1c(CCNCCCCCNCCc2ccc(OC)c(OC)c2CC)ccc(OC)c1OC | 3.35 | 5.75 | 4.72
Cc1ccc(CCC(C)NCC(O)c2cccc(C(F)(F)F)c2)cc1 (stereo not given) | -0.37 | 0.53 | 0.17
Clc1ccc(Cn2nc(Br)nc2Br)c(Cl)c1 | -0.61 | -1.03 | -4.56
COc1ccc2ncc(F)c(CCN3CCC(NCc4cnc5c(c4)NC(=O)CS5)CC3)c2c1 | 1.52 | 2.49 | 2.03
CC1CN(Cc2ccc(-c3ccc(-c4nc5ccccc5[nH]4)cc3)cc2)CC(C)O1 (stereo not given) | 6.34 | 6.82 | 4.66
N=C1NC(c2ccccc2)(c2ccccc2)C(=O)N1CC=Cc1ccccc1 | 7.01 | 8.66 | 4.83
COc1ccc(CNC2CCN(C)CC2)cc1-c1ccc(S(=O)(=O)NCC2CCCO2)s1 (stereo not given) | 3.99 | 4.98 | 5.52
Cc1cc2[nH]c(-c3ccc(C(=O)NCCCN4CCN(c5cccc(Cl)c5)CC4)s3)nc2cc1Cl | 3.07 | 3.29 | 2.02
O=C(NCCCN1CCCC1=O)NCc1ccccc1 | 0.3 | -0.23 | -0.11

SMILES | inhibition [1] [%] | inhibition [2] [%] | inhibition [3] [%]
COc1cccc(-c2[nH]c3ccccc3c2CN2CCC(c3c(C)cccc3C)CC2)c1 | 2.03 | 2.95 | -1.74
O=C(N[C@@H](CC1CCCCC1)C(=O)NCCN1CCCC1)c1ccc(O)c(-c2ccc(Cl)c(Cl)c2)c1 | 0.12 | 0.41 | 0.58
CCc1ccc(C2CCN(CCCCNC(=O)c3ccc(-c4ccc(Cl)cc4)cc3)CC2)c(O)c1 | 0.23 | 2.44 | 2.8
Cn1nccc1C(=O)NCCNCc1cccc(-c2ccc(-c3nc4ccccc4[nH]3)cc2)c1 | 0.23 | 0.79 | -1.98
NC(CC1CC(=O)N1CC(=O)O)C(=O)O (stereo not given) | 8.57 | 7.82 | 8.53
Cc1cc(Nc2cccc(C#N)c2)nc(Nc2ccccc2C)n1 | 77.7 | 91.1 | 52.3
Cc1ccc2nc(-c3ccc(/C=C/C(=O)NC4CCN(Cc5ccccc5)CC4)cc3)[nH]c2c1C | 8.42 | 8.63 | 9.58
COc1cc(-c2cc3cc(Cl)c(Cl)cc3[nH]2)ccc1C(=O)NC1CCN(Cc2ccccc2)CC1 | 4.58 | 2.67 | 3.54
CC(=O)Oc1ccc(C(=O)Oc2ccccc2C#CC#N)cc1OC(C)=O | -2.02 | 0.93 | -1.3
CCCCCn1c(Sc2ccc(C#N)c([N+](=O)[O-])c2)nnc1-c1cc(OC)cc(OC)c1 | 13 | 10.4 | 9.25
O=C(NC1CCCCC1)N(CCCn1ccnc1)Cc1csc(-c2ccc(CNCc3ccccc3)cc2)n1 | 0.1 | 0.82 | 1.34
COc1ccc(NC(=O)/C=C/c2ccccc2Cl)cc1OCCN1CCC(N2CCN(C)CC2)CC1 | 4.65 | 6.39 | 0.87
COc1ccc(Nc2ncc(C#N)c(Nc3ccccc3C(N)=O)n2)cc1N1CCN(C)CC1 | 15.8 | 18.1 | 9.63
O=C(NCC1CCN(Cc2cccc(C(F)(F)F)c2)C1)c1cc(-c2cccc(F)c2)cs1 (stereo not given) | 5.58 | 5.35 | 5.45
COC(=O)c1ccc(CCCNCC(O)c2cccc(C(F)(F)F)c2)cc1 (stereo not given) | 2.51 | 3.05 | 6.4
O=C(c1ccc2ccccc2n1)N1CCCc2cc(Br)ccc21 | 8.95 | 1.96 | 0.16
O=C(Nc1ccc(Cl)c(Cl)c1)N1CCc2cc3nccc(N4CCN5CCC[C@H]5C4)c3cc21 | 3.24 | 4.53 | 4.1
